One experiment has as its system CRL-7250. In words: Cytotoxic Profiling of Annotated Libraries Using Quantitative High-Throughput Screening (AID 1296008). The following applies: Five cell lines viability, CellTiter-Glo ATP luminescence, 48-72 h; max response: active compounds read low. An outline of the steps:
(§1)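 Cytotoxicity was measured as CellTiter-Glo ATP luminescence, read after 10 min at room temperature. Compound treatment of the cells lasted 48 or 72 hr at 37 degrees Celsius in a qHTS format.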
(Cellular ATP, detected with luciferase, serves as a proxy for viable cell number.)

The test system of a further experiment is HEK293. The description is as above. The following applies: Five cell lines viability, CellTiter-Glo ATP luminescence, 48-72 h; max response: active compounds read low. An outline of the steps: as §1
The test system of the next experiment is HaCat. The experiment is described as above. As to conditions: Five cell lines viability, CellTiter-Glo ATP luminescence, 48-72 h; max response: active compounds read low. Put shortly:
as §1

For the next experiment, the system named is KB-3-1. Described as above. The following applies: Five cell lines viability, CellTiter-Glo ATP luminescence, 48-72 h; max response: active compounds read low. An outline of the steps:
as §1

In a further experiment the test system is NIH3T3. The experiment is described as above. As to conditions: Five cell lines viability, CellTiter-Glo ATP luminescence, 48-72 h; max response: active compounds read low. Put shortly: as §1
The subject of the next experiment is MCC-13. Nature of the experiment: qHTS assay to identify novel small-molecules to repurpose for Merkel cell carcinoma treatment (AID 1296009). The following applies: MCC and control cell lines, CellTiter-Glo viability, 72 h; series mostly up to 46 µM. An outline of the steps:
(§2)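 After compound transfer in DMSO, plates were kept 72 hr at 37 degree celsius. Luminescent ATP signal from CellTiter-Glo served as viability measure, normalized against DMSO and no-cell controls.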
Background: Quantitative high-throughput screening tests each substance at several concentrations.

A further experiment has as its system MCC-26. Described as above. The following applies: MCC and control cell lines, CellTiter-Glo viability, 72 h; series mostly up to 46 µM. Put shortly: as §2

Values joined by “and” are separate entries in the source; they are usually repeats but may differ in a detail not shown here. Equal entries are not always repeated. Inconclusive results are not listed. A number with no mark means an inactive call. Active and inactive are the calls of the source. Calls come from the whole dose curve; as a rule, active = well fitted inhibition curve with a large enough effect; inconclusive = small, poorly fitted or top-dose-only effect; inactive = flat fitted curve, though single readings scatter.
% is set by controls: 0 for no effect and ±100 for the full control effect; potency is the fitted concentration of half-maximal effect.
Note: nearly all actives have a fitted effect of over 60% in size.

As to `Cc1[nH]nc2ccc(-c3cncc(OC[C@@H](N)Cc4ccccc4)c3)cc12`, the Potency is 2.64 µM (active) and 5.8 µM (active) with CRL-7250; 209 nM (active) and 651 nM (active) in the experiment on HEK293; 1.32 µM (active) and 411 nM (active) in the experiment on HaCat; 332 nM (active) in the experiment with KB-3-1; 3.72 µM (active) and 7.31 µM (active) with NIH3T3; 4.18 µM (active) in the experiment on MCC-13. Besides, the Potency with MCC-26 was 6.62 µM (active).

`CC(C)Nc1cc(C(F)(F)F)cc2nc(NC(=O)c3cccnc3)nn12`: the max response in the experiment on CRL-7250 was -10.3% and 1%; with HEK293, -16.8%; with HaCat, -1.8%; in the experiment with NIH3T3, 3.06% and -1.67%. Besides, the outcome with KB-3-1 was inactive. The Potency entry with MCC-13 is “inactive”.

Consider `COc1cccc2nc(-c3cccs3)nc(NN3C(=O)C=C(C)C3=O)c12`, for which the Potency in the experiment with CRL-7250 is 2.09 µM (active) and 6.51 µM (active); with HEK293, 418 nM (active) and 517 nM (active); with HaCat, 23.5 µM (active); in the experiment with KB-3-1, 5.9 µM (active) and 10.3 µM (active); with NIH3T3, 1.48 µM (active) and 820 nM (active); in the experiment with MCC-13 it was 2.64 µM (active). In addition, in the experiment with MCC-26, the Potency result is “inactive”.

As for `Clc1cccc(-n2nnnc2NCc2ccccc2Oc2ccccn2)c1Cl`, the call in the experiment with CRL-7250 and in the experiment with NIH3T3 was inactive. Besides, the max response is -13.7% and -15.5% in the experiment on HEK293; -3.03% and -4.47% in the experiment with HaCat; -10.9% and -7.38% in the experiment on KB-3-1. Moreover, the Potency result in the experiment on MCC-13 and in the experiment on MCC-26 was “inactive” in each case.

For `NC1(Cc2ccc(Cl)cc2)CCN(c2ncnc3[nH]ccc23)CC1`, the Potency in the experiment on CRL-7250 was 13.2 µM (active); in the experiment with HEK293, 1.66 µM (active) and 6.51 µM (active). Also, the max response is -10.8% in the experiment on HaCat, -6.56% in the experiment with KB-3-1 and 0.262% with NIH3T3. The Potency entry in the experiment on MCC-13 and in the experiment on MCC-26 was “inactive” in each case.

Take `CC[C@@H]1C(=O)N(C)c2cnc(Nc3ccc(C(=O)NC4CCN(C)CC4)cc3OC)nc2N1C1CCCC1`: the Potency was 2.64 µM (active) with CRL-7250; 0.0166 µM (active) in the experiment on HEK293; 0.0332 µM (active) in the experiment on HaCat; 8.3 nM (active) in the experiment on KB-3-1; 1.87 µM (active) in the experiment on NIH3T3; 0.662 µM (active) in the experiment on MCC-13.

As to `CC(C)c1ccc(Cn2ccc3c4c(N)nc(NC5CC5)nc4ccc32)cc1`, the Potency in the experiment on CRL-7250 was 3.32 µM (active); with HEK293, 1.18 µM (active); in the experiment on HaCat, 37.2 µM (active); in the experiment with KB-3-1 it was 1320 nM (active); in the experiment with NIH3T3, 4.69 µM (active); in the experiment on MCC-13, 1.05 µM (active).

In the case of `CNC(=O)c1nn(C)c2c1C(C)(C)Cc1cnc(Nc3ccc(N4CCN(C)CC4)cc3)nc1-2`, the Potency with CRL-7250 was 46.9 nM (active) and 580 nM (active); in the experiment on HEK293 it was 1.16 µM (active); with HaCat it was 1.66 µM (active) and 2.06 µM (active); in the experiment on KB-3-1 it was 3.32 µM (active) and 2.31 µM (active); with NIH3T3, 1.3 µM (active); with MCC-13, 5.9 µM (active).

Regarding `NCC(=O)Nc1ccc(-n2nc(C(F)(F)F)cc2-c2ccc3c(ccc4ccccc43)c2)cc1`, the max response was -6.6% in the experiment with CRL-7250, -18.9% with HaCat and -0.49% in the experiment with NIH3T3. In addition, the Potency is 166 nM (active) and 1.46 µM (active) in the experiment on HEK293; 26.4 µM (active) and 23.1 µM (active) with KB-3-1. The Potency result in the experiment on MCC-13 and with MCC-26 was “inactive” in each case.

With `C#Cc1cccc(Nc2ncnc3cc(OC)c(OCCCCCCC(=O)NO)cc23)c1`, the Potency in the experiment on CRL-7250 is 4.69 µM (active); with HEK293 it was 1.05 µM (active) and 4.61 µM (active); in the experiment on HaCat, 2.64 µM (active) and 6.51 µM (active); in the experiment with KB-3-1 it was 1.48 µM (active) and 4.11 µM (active); in the experiment on NIH3T3, 13.2 µM (active); in the experiment with MCC-13, 16.6 µM (active). In the experiment on MCC-26, the Potency was 10.5 µM (active).

With `O=C(Nc1cn[nH]c1-c1nc2ccc(CN3CCOCC3)cc2[nH]1)NC1CC1`, the Potency in the experiment on CRL-7250 was 1.3 µM (active); with HEK293, 10.5 µM (active) and 3.66 µM (active); in the experiment with HaCat, 2.64 µM (active) and 231 nM (active); in the experiment with KB-3-1 it was 5.9 µM (active) and 4.11 µM (active); with NIH3T3, 1.48 µM (active) and 1.84 µM (active); with MCC-13, 0.935 µM (active). In addition, the Potency with MCC-26 is 1.87 µM (active).

Regarding `CC[C@@]1(O)C(=O)OCc2c1cc1n(c2=O)Cc2cc3cc(O)ccc3nc2-1`, the Potency in the experiment on CRL-7250 is 1.3 µM (active) and 1.48 µM (active); in the experiment on HEK293, 73.1 nM (active) and 148 nM (active); in the experiment on HaCat, 116 nM (active) and 743 nM (active); in the experiment with KB-3-1 it was 517 nM (active) and 1.05 µM (active); in the experiment on NIH3T3 it was 1.46 µM (active) and 662 nM (active); in the experiment on MCC-13 it was 0.118 µM (active). For the same compound, the Potency with MCC-26 was 0.132 µM (active).

`Nc1nccc(Oc2ccc(NC(=O)c3c[nH]cc(-c4ccc(F)cc4)c3=O)cc2F)c1Cl`: the Potency in the experiment with CRL-7250 is 18.7 µM (active); with HEK293 it was 11.8 µM (active) and 13 µM (active); in the experiment with KB-3-1 it was 23.5 µM (active) and 18.4 µM (active); in the experiment on NIH3T3, 16.6 µM (active). Besides, the max response in the experiment on HaCat was -25.3%. The Potency entry in the experiment on MCC-13 was “inactive”.

As for `O=C(NCCCNc1nc(Nc2cccc(NC(=O)N3CCCC3)c2)ncc1I)c1cccs1`, the Potency was 5.9 µM (active) in the experiment with CRL-7250; 20.9 µM (active) in the experiment with HEK293; 18.7 µM (active) in the experiment on HaCat; 13200 nM (active) with KB-3-1; 2.09 µM (active) in the experiment on NIH3T3; 9.35 µM (active) with MCC-13.

For the compound `CNC(=O)c1cc(Oc2ccc(NC(=O)Nc3cc(C(C)(C)C)nn3-c3ccc4ncccc4c3)c(F)c2)ccn1`, the Potency in the experiment on CRL-7250 is 13.2 µM (active) and 18.4 µM (active); in the experiment on HEK293 it was 23.5 µM (active); in the experiment on HaCat, 7.31 µM (active); in the experiment with KB-3-1, 9.35 µM (active) and 5.17 µM (active); in the experiment on NIH3T3, 2.96 µM (active). Besides, the Potency result in the experiment with MCC-13 is “inactive”.

The values are drawn from PubChem BioAssay (NCATS).
